Assay results published in the supplement of paper PMC11732987, “Enantioselective OTUD7B fragment discovery through chemoproteomics screening and high-throughput optimisation” (Communications Chemistry, 2025).

Tests used:
Test in all cases: log2 ratio of Biotin-Ahx-Ub-VS probe labelling (fragment/DMSO); higher = less target engagement (more negative = stronger competition), active = hit call of the paper (q ≤ 0.05, log2 ratio ≤ -1)
Settings in all cases: compound concentration: 200 uM; treatment time: 3 h
[1] = target: USP34 (UniProt Q70CQ2)
USP34, sequence (Q70CQ2 whole entry, the tested form may be a part): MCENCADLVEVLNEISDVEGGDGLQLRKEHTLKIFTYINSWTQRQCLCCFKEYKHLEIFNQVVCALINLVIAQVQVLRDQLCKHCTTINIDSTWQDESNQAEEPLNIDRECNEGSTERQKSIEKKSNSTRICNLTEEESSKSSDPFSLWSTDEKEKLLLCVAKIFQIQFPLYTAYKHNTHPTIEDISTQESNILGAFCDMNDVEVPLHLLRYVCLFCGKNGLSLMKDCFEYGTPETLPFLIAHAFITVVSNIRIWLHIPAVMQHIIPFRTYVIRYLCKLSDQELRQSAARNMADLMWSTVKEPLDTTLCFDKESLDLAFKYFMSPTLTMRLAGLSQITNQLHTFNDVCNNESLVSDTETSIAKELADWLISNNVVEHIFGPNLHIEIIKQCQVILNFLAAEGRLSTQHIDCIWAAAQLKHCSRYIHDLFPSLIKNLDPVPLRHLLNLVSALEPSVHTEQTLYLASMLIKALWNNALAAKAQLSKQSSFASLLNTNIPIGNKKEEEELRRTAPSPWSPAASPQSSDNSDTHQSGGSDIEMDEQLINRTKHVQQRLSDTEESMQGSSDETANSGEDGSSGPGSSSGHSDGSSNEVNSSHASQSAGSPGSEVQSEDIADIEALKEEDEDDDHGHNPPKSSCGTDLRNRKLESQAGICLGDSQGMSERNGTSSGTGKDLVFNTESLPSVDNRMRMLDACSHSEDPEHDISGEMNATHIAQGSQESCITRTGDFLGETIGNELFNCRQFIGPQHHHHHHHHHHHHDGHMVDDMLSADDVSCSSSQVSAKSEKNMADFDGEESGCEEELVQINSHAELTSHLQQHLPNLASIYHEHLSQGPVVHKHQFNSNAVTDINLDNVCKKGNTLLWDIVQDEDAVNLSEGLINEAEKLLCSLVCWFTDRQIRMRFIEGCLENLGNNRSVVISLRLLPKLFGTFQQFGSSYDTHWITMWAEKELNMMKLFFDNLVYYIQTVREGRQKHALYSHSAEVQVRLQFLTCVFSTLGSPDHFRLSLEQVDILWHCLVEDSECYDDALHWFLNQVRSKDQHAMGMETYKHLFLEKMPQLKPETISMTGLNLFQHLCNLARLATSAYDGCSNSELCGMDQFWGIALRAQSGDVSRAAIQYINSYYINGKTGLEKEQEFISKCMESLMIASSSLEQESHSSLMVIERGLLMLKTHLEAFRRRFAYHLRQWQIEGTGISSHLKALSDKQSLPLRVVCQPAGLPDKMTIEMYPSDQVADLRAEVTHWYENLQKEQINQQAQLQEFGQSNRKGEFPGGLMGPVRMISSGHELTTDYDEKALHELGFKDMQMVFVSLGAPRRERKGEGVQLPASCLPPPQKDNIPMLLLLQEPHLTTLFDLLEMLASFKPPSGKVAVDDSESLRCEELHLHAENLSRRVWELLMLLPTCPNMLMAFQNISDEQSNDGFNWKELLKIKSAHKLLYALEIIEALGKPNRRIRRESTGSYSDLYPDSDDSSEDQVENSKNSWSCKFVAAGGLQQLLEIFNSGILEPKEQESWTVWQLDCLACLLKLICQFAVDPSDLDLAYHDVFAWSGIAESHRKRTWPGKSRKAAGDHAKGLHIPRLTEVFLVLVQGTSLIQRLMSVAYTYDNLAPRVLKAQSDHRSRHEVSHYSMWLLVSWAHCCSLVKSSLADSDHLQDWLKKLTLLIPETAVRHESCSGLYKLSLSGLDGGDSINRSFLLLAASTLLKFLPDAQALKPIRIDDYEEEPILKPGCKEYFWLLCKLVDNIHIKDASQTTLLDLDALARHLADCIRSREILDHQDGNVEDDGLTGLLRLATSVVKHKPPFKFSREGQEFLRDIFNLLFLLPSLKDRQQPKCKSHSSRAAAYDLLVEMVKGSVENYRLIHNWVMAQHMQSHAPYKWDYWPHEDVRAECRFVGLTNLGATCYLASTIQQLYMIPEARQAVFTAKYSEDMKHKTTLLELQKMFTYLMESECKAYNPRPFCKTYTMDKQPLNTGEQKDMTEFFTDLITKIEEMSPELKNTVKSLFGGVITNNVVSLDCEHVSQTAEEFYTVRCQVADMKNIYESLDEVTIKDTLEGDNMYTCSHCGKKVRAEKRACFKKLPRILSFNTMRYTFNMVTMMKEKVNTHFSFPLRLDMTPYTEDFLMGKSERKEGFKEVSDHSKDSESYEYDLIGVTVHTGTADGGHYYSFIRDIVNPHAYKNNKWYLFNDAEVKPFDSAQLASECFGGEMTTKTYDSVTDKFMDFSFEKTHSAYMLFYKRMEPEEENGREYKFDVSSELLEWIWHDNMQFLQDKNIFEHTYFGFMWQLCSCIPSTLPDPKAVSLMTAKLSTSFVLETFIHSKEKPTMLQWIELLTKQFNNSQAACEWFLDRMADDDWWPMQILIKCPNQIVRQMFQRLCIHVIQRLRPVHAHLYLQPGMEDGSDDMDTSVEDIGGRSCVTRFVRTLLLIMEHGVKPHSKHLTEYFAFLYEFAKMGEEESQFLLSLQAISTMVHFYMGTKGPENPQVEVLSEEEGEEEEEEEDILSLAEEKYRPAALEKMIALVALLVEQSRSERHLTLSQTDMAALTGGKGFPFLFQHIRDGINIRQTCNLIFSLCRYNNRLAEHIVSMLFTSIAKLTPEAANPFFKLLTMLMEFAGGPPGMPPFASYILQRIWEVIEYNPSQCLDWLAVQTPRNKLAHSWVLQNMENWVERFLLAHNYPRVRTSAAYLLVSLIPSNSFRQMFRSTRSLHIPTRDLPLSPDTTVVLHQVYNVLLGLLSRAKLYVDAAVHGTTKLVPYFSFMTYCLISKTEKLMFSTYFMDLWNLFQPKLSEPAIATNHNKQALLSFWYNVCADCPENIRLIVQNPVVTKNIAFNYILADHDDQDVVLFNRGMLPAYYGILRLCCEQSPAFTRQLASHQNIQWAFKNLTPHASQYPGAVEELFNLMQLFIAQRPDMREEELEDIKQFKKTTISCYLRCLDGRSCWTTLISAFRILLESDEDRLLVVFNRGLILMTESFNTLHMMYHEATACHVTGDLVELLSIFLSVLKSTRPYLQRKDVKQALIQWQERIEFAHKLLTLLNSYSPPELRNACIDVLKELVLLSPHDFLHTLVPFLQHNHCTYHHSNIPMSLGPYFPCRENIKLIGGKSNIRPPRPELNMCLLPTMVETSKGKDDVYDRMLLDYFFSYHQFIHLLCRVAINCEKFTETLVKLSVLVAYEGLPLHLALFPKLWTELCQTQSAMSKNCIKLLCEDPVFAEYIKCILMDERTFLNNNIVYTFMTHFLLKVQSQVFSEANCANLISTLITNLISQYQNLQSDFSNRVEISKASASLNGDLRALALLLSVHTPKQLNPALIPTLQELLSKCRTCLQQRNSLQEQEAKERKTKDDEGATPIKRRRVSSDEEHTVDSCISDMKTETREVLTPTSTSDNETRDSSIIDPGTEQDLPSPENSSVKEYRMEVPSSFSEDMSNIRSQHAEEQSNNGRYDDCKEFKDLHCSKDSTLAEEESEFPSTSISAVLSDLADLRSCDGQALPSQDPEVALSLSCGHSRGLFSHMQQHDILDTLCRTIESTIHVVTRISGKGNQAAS
Procedure, shortened: (§1)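 HEK293T lysate (495 µg per sample, in Tris/CHAPS/IGEPAL buffer with protease inhibitors) was exposed in triplicate for 3 h to fragment at 200 µM or to vehicle, then to Biotin-Ahx-Ub-VS at 0.5 µM final for 1 h. Labelled DUBs were enriched on NeutrAvidin, digested with LysC and trypsin, and analysed by diaPASEF LC-MS/MS. Spectronaut label-free quantities were normalised to the global median, and values are average log2 ratios of fragment over vehicle from an unpaired t-test. Only proteins with ≥2 unique peptides were used.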

[2] = target: T1, USP36 (UniProt Q9P275)
T1 sequence (whole entry): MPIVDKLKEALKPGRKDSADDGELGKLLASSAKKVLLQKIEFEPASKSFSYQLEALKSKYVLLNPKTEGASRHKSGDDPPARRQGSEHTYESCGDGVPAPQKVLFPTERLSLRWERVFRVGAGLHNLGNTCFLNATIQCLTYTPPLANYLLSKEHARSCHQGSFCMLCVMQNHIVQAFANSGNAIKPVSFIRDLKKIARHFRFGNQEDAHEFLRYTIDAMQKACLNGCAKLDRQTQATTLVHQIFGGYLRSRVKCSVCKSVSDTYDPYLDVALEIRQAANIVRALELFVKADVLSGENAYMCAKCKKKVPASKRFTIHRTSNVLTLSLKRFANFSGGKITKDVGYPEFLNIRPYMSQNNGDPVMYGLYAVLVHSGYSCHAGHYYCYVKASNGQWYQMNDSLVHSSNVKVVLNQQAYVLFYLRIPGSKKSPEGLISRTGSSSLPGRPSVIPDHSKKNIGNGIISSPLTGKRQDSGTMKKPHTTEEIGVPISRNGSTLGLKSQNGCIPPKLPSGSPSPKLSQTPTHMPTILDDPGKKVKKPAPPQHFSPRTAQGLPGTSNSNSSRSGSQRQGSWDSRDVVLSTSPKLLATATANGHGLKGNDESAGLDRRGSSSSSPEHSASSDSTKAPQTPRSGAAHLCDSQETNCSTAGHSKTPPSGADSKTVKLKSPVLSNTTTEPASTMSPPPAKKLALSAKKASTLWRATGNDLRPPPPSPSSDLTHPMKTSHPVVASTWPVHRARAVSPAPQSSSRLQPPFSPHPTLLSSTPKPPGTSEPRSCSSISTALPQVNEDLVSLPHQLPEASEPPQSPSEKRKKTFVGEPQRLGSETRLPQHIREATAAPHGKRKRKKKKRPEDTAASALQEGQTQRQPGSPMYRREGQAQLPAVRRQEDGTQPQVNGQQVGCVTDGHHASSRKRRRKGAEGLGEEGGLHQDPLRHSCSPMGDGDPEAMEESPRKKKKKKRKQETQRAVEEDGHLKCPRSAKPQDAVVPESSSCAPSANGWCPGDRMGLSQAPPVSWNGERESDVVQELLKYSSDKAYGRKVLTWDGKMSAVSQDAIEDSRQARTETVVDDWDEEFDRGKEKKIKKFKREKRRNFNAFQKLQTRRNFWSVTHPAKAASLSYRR
Procedure, shortened: as §1

[3] = target: T2, USP38 (UniProt Q8NB14)
T2 sequence (whole entry): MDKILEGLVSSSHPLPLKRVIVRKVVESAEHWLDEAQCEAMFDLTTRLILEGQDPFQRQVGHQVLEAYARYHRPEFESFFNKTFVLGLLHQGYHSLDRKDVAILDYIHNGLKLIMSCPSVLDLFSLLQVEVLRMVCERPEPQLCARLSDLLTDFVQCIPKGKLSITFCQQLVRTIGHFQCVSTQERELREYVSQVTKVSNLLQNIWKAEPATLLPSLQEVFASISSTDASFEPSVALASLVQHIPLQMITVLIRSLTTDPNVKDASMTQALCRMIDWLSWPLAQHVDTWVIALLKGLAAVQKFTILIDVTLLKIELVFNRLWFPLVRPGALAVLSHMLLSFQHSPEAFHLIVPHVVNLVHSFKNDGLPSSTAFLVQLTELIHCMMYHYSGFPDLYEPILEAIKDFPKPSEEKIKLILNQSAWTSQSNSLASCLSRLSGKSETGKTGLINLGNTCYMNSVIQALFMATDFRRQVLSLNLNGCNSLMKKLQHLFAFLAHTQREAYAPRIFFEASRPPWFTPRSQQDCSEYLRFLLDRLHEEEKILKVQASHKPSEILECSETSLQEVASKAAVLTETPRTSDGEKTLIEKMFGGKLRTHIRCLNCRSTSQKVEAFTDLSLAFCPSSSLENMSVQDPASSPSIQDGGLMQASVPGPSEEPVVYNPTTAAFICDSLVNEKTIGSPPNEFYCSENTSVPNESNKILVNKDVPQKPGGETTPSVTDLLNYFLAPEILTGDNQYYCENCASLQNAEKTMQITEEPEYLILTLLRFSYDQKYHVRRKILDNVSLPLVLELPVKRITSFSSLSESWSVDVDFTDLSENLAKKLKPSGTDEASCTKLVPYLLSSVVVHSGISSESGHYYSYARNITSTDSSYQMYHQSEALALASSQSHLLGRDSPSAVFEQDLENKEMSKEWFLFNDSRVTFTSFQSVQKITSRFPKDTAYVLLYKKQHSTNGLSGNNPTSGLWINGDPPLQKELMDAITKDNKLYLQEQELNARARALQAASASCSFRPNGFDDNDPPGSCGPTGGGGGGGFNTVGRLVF
Procedure, shortened: as §1

[4] = target: T3, USP39 (UniProt Q53GS9)
T3 sequence (whole entry): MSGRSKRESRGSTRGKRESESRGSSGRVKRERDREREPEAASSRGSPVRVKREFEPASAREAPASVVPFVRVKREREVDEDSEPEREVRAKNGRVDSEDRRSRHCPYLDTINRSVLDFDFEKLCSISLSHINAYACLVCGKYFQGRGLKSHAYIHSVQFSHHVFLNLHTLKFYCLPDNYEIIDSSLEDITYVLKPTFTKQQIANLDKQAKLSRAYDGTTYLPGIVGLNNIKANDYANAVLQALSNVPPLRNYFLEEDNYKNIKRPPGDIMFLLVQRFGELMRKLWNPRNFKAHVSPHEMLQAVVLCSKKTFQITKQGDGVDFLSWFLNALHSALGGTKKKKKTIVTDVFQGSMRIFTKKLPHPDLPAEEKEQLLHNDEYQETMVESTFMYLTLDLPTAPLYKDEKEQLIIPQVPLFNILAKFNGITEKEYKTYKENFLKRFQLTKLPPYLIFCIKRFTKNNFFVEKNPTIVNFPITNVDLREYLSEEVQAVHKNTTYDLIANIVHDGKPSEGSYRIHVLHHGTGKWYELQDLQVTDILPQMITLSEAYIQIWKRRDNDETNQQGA
Procedure, shortened: as §1

[5] = target: T4, USP4 (UniProt Q13107)
T4 sequence (whole entry): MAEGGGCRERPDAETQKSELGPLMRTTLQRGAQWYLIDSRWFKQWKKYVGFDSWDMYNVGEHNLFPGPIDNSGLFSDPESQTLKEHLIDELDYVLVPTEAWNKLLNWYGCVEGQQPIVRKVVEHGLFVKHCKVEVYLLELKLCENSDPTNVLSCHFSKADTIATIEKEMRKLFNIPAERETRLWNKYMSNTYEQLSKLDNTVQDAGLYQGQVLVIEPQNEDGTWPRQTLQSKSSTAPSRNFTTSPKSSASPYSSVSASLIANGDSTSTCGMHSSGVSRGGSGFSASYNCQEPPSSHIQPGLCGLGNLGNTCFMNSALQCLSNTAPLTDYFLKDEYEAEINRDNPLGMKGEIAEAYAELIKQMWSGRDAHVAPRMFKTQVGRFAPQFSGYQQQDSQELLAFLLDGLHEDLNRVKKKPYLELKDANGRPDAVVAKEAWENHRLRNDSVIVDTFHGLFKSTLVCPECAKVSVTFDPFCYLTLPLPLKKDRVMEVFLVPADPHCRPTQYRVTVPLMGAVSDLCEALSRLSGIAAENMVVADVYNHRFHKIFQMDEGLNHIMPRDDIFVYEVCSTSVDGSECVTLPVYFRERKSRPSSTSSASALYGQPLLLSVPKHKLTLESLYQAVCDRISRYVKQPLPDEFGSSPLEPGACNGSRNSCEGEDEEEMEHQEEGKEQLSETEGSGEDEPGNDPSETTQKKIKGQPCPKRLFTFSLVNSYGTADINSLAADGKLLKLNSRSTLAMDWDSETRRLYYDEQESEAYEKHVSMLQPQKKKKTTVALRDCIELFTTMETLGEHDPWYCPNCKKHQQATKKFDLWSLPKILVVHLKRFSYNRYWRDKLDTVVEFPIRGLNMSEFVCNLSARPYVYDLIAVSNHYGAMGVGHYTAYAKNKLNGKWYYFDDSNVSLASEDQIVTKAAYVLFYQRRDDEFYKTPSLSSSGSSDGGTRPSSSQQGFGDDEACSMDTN
Procedure, shortened: as §1

Measured: log2 ratio of Biotin-Ahx-Ub-VS probe labelling

CC(NC(=O)CCl)c1noc(Cc2ccccc2)n1 (stereo not given)
inactive: [1] -0.0517 | [2] -0.338 | [3] -0.21 | [4] -0.245 | [5] -0.142
